# Laboratory results published in PubChem BioAssay (NCI).
# Several values for one entry are separate records, joined by “and”; a condition that tells them apart may be missing. Equal entries are not always repeated. About 83,000 compounds went through this panel and 20% of them were active in at least one assay; those are over-represented in the sample as a whole.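 Treatment: one concentration, 48 hours, 96-well format. Scoring: percent growth, with anything below 10 considered active.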 Activity calls are given as the source filed them.
# Tested on: MDA-MB-468 breast
# Assay: NCI-60 one-dose screen, 48 h (100 = growth as untreated, 0 = no growth, -100 = all killed)
# Conditions: 10 µM unless noted
row,SMILES,growth
1,COC[C@@]1(C)CC[C@]2(C)CC[C@]3(C)C(=CC[C@@H]4[C@@]5(C)CCCNC(C)(C)[C@@H]5CC[C@]43C)C2C1 (stereo partly drawn),50.9% (inactive)
2,O=[N+]([O-])c1ccc2[nH]cc(-c3c4ccsc4cc4[nH]c5ccc([N+](=O)[O-])cc5c34)c2c1,1.21% (active)
3,COc1c2c(cc3c1C(=O)N[C@@H]1[C@@H](O)[C@@H](O)[C@H](O)C[C@@H]31)OCCO2,93.1% (inactive)
4,C[n+]1c2ccccc2c(Nc2ccc(NS(=O)(=O)CCCCN=C(N)N)cc2)c2ccc(N)cc21,39% (inactive)
5,O=C(O)CNC1=C(Cl)C(=O)c2ccccc2C1=O,109% (inactive)
6,OCCNCCCOc1ccc2ncnc(Nc3ccc(Oc4cccc(C(F)(F)F)c4)c(Cl)c3)c2c1,-64.6% (active)
7,COc1cc(C(=O)CCCl)ccc1O,94.7% (inactive)
8,COc1ccc(Cc2nc3cc(OC)c(OC)cc3c(=O)[nH]2)cc1,56% (inactive)
9,CCN1C(=O)N(CC)C2C1NC(=S)N2/N=C/C=C/c1ccccc1 (stereo not drawn),3.7% (active)
10,C(=N\Nc1ncc(-c2cc3cc4c(cc3o2)OCO4)s1)/c1ccco1,27.3% (inactive)
11,Cn1cc(-c2cc3c(Nc4ccc(CC(=O)Nc5cc(C(C)(C)C)on5)cc4)ncnc3[nH]2)cn1,-74.3% (active) and -62.1% (active)
12,COc1cc(NCC(O)CN(CC(C)C)CC(C)C)c2nc(C)ccc2c1 (stereo not drawn),-6.94% (active)
13,Cc1ccc(S(=O)(=O)Nn2c3c(cc(-c4nc5ccccc5s4)c2=O)CCCCCC3)cc1,110% (inactive)
